# CBX7 inh – CBX7 inhibition, primary AlphaScreen. AlphaScreen His6-CBX7 / biotin-H3K27me3 peptide binding; stronger effect = lower value. normalised signal (fraction of DMSO) (test concentration not listed). 66,000 tested, 1.1% active. AID 1224903; in the data active = normalised signal below about 0.5
# Target sequence (O95931 whole entry, looked up): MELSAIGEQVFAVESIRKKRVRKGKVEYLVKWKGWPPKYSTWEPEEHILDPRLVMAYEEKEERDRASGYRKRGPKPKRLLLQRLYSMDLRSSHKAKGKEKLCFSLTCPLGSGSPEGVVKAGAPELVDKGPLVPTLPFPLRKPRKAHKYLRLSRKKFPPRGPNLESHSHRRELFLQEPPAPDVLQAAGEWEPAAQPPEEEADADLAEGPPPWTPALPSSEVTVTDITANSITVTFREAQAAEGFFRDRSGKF
# * marks the source's active call; other numbers are inactive results; ! = a repeat was not active. This is one part of a sample in which hits are shown more often than they occur.
SMILES,CBX7 inh
CCN(CC)C(=O)c1oc2ccc(S(=O)(=O)N3CCOCC3)cc2c1C,1.1
O=C(Nc1ccc2c(c1)OCO2)[C@H](CSCc1ccccc1)N1Cc2ccccc2C1=O,0.71
COc1ccc(N(Cc2nnc3n2CCCCC3)C(=O)Nc2cccc(Cl)c2)cc1,0.99
COc1cc(-c2nc(-c3cccs3)c(-c3cccs3)[nH]2)ccc1O,0.44*
CCCC(=O)NC(c1ccccc1)c1cc(Cl)c2cccnc2c1O (configuration not stated),0.63
CN(C)CCCN1C(=O)CCn2c(-c3ccccc3)c(-c3ccccc3)c3cccc1c32,0.49*
COc1ccc2nc(SCC(=O)Nc3cccc(NC(C)=O)c3)[nH]c2c1,0.95
O=C(CN1C(=O)CC(c2ccccc2)Sc2ccccc21)NCCc1ccccc1 (configuration not stated),1.1
CCOc1ccccc1CNC(=O)CCc1cn(C)c2ccccc12,0.84
CCOc1ccc(NC(=O)c2nn(-c3ccc(OC)cc3OC)c(=O)c3ccccc23)cc1,0.96
CN(CC(=O)Nc1c2c(nc3c1CCC3)CCCC2)Cc1ccccc1,0.24*
O=c1c2ccccc2c2ccccc2c(=O)n1-c1cccc(-c2nc3ccccc3o2)c1,0.97
CCOc1ccc(CCNC(=O)CCc2nc(-c3ccccc3F)no2)cc1OCC,0.95
CCCS(=O)(=O)N1CCCC(C(=O)NCCCN(CC)c2cccc(C)c2)C1 (configuration not stated),0.78
COc1ccccc1NC(=O)CCc1c(C)nc2cc(-c3ccccc3)nn2c1C,0.94
Cc1nnc(NC(=O)c2ccc(S(=O)(=O)N3CCOCC3)cc2)o1,0.51
Cc1ccc(Nc2nc(-c3c(C)nc4cc(C)ccn34)cs2)c(C)c1,0.42*!
Cc1cc(NC(=O)CSc2nc(NCc3ccc(Cl)cc3)c3ccccc3n2)n[nH]1,0.83
O=c1cc(N2CCC3(CC2)OCCO3)[nH]c(=O)n1Cc1ccc(F)cc1,0.98
Cc1cccc(OCc2nc(C#N)c(NCCN(C)C)o2)c1,1
Cc1cc(C)n(-c2nc3ccccc3nc2Nc2ccc(N(C)C)cc2)n1,0.22*
Cc1cc(C)cc(OCC(=O)Nc2ccc3oc(-c4cccnc4)nc3c2)c1,0.97
CCCCn1cnc2cc(NCc3ccc(OCC)cc3)ccc21,0.78
CCOC(=O)c1nnn(-c2nonc2N)c1CSc1cccc2cccnc12,0.99
N#Cc1nc(COc2ccccc2Cl)oc1N1CCCC1,0.78
SMILES,CBX7 inh
CCOc1ccc(-c2csc(NC(=O)c3ccc(Oc4ccccc4)cc3)n2)cc1,1
Cc1ccc(CNC(=O)CN2C(=O)COc3ccc(C(C)(C)C)cc32)cc1,1.1
O=C1CC(NCCc2ccccn2)C(=O)N1c1ccc(Cl)cc1 (configuration not stated),0.17*
Cc1ccc2nc(-c3ccncc3)c(Nc3ccc4c(c3)OCO4)n2c1,0.86
COc1ccc(N2CCN(c3oc(COc4ccc(C)cc4)nc3C#N)CC2)cc1,0.48*
Cc1ccc(-c2nnc(Nc3ccc(O)cc3)c3ccccc23)cc1S(=O)(=O)NC(C)(C)C,0.67
O=C1C2=C(Nc3ccccc3SC2c2cccs2)c2ccccc21 (configuration not stated),0.4*
NC(=O)C1CCN(CC(=O)Nc2c3c(nc4ccccc24)CCC3)CC1,1.3
Cc1ccc(S(=O)(=O)Nc2ccccc2C(=O)Nc2nc3ccc(Cl)cc3s2)cc1,0.8
CCn1c(C(=O)N2CCC(C(=O)N3CCN(c4cccc(C)c4)C(C)C3)CC2)cc2sccc21 (configuration not stated),0.44*
c1ccc(-c2nc(-c3c[nH]c4ccccc34)[nH]c2-c2ccccc2)cc1,0.8
FC(F)(F)c1cc(-c2ccc(Cl)cc2)nc(-n2cncn2)n1,0.95
CCCCNC(=O)CN1C(=O)COc2ccc(C(C)(C)C)cc21,0.93
NC(=O)COc1ccc(-c2noc(COc3ccc(F)cc3)n2)cc1,0.99
CC1CCCCC1NC(=O)Nc1ccc2c(c1)N(C)C(=O)CS2 (configuration not stated),1
NC(=O)c1oc2ccccc2c1NC(=O)c1ccc(S(=O)(=O)N2CCCC2)cc1,1
Cc1nc(Nc2cccc(C(F)(F)F)c2)c2c3c(sc2n1)CCC3,1
Cc1ccc(-n2cc(-c3ccccc3)c3c(NCc4cccnc4)ncnc32)cc1,0.9
CCc1ccc(-c2csc(Nc3cc(OC)c(Cl)cc3OC)n2)cc1,0.66
Cc1ccc([N+](=O)[O-])cc1-c1[nH]c(-c2ccccc2F)nc1-c1ccccc1,0.47*
Cn1cnc2cc(NCc3cccc(Br)c3)ccc21,0.85
COc1ccc(C(=O)N2CC(=O)Nc3ccc(C)cc3C2c2ccc(F)cc2)c(OC)c1 (configuration not stated),0.3*
COc1ccc(-c2nc(C(=O)NC(C)CCc3ccccc3)c(C)o2)cc1OC (configuration not stated),0.96
CCc1nc2nc(C)cc(Nc3cccc(C(F)(F)F)c3)n2n1,0.86
COc1ccc(-c2csc(Nc3ccc(Oc4ccccc4)cc3)n2)cc1Br,0.42*!
SMILES,CBX7 inh
COc1cccc(OC)c1C(=O)Nc1cccc(-c2nc3cc(C)ccc3o2)c1,0.9
Cc1ccn2c(NC(=O)C3CCCCC3)c(-c3ccc(F)cc3)nc2c1,1
COCc1cc(CN2CCC(C)CC2)c(O)c2ncccc12,0.0039*
Cc1cccc(CCNC(=O)Cn2nc(Cc3cccnc3)c3ccccc3c2=O)c1,0.95
COc1ccccc1NC(=O)Cn1c(=O)n(CCc2ccc(OC)c(OC)c2)c(=O)c2cccnc21,0.99
Cc1ccc2nc(-c3ccncc3)c(Nc3ccccc3)n2c1,1
Cc1ccc(C(=O)c2oc3ccccc3c2NC(=O)COc2ccccc2F)cc1,1.1
Brc1ccc(Nc2nc(-c3ccc(I)cc3)cs2)cc1,0.71
CCOc1ccc(-c2cc(C(=O)NCCN(CC)c3ccccc3)c3ccccc3n2)cc1,0.94
O=C(Nc1ccc(Cc2ccncc2)cc1)C12CC3CC(CC(C3)C1)C2,0.96
O=C(NC(c1ccccc1)c1ccccc1)C1CCCN1S(=O)(=O)c1cccc2cccnc12 (configuration not stated),0.93
Cc1ccn2c(NC3CCCCC3)c(-c3ccccn3)nc2c1,0.46*
Cc1ccccc1Nc1c(-c2ccc(Cl)cc2)nc2cccc(C)n12,0.94
Cc1cccc(Nc2nc(-c3c(C)nc4ccccn34)cs2)c1,1
Cc1nnc(NC(=O)c2ccc(S(=O)(=O)N3CC(C)OC(C)C3)cc2)o1 (configuration not stated),0.0066*
COc1ccc(N2CCN(c3oc(COc4ccccc4C)nc3C#N)CC2)cc1,0.52
O=C(c1ccc(CSc2nc3ccncc3[nH]2)cc1)N1CCN(c2ccccc2)CC1,1
CCOC(=O)CNC(=O)c1cnc(Nc2ccc(OC)cc2)c2ccccc12,1
c1cnc(Nc2nc(-c3ccncc3)cs2)nc1,1.1
c1cncc(Cc2nnc(NC3CCCCCC3)c3ccccc23)c1,1
COc1ccc(CNC(=O)c2cnn3c(C)c(Cc4c(F)cccc4Cl)c(C)nc23)cc1,0.82
c1ccc(-c2csc(Nc3cccc4ccccc34)n2)cc1,0.82
COc1ccc(Nc2c(-c3ccccn3)nc3ccc(Br)cn23)cc1,0.84
FC(F)(F)c1cccc(Cn2nnc(-c3ccccc3)n2)c1,1.4
Cc1ccc(C)c(NC(=O)CSc2nccn2-c2cccc(Cl)c2)c1,0.93
O=C(Nc1ccc(Br)cc1)c1ccccc1C(=O)c1ncc[nH]1,1.1
CC(C)n1cnc2cc(NCc3ccccn3)ccc21,0.23*
Cc1[nH]c2ccc(OCc3ccccc3)cc2c1CCNC(=O)c1ccnn1C,0.48*
